The source of these data is the supplement of paper PMC10849652.

About 7,900 targets were measured; listed, in parts, are those with a hit and a random draw of the rest. About 0.6% of all pairs of compound and target were hits. Values without a mark were called inactive.

Chain of UniProt O15198 (O15198 whole entry, looked up): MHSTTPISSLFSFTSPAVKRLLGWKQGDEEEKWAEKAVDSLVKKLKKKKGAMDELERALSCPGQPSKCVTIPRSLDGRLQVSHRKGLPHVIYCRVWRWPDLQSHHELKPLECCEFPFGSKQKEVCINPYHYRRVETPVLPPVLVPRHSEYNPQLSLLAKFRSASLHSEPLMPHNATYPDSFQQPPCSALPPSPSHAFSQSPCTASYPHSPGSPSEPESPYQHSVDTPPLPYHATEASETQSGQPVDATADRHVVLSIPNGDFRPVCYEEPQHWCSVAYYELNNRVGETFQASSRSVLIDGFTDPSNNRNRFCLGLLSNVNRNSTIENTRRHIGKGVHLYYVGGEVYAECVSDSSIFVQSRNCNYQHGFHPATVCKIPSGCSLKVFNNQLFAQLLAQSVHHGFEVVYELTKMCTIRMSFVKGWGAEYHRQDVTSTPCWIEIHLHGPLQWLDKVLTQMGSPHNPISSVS
Chain of UniProt Q16629 (Q16629 whole entry, looked up): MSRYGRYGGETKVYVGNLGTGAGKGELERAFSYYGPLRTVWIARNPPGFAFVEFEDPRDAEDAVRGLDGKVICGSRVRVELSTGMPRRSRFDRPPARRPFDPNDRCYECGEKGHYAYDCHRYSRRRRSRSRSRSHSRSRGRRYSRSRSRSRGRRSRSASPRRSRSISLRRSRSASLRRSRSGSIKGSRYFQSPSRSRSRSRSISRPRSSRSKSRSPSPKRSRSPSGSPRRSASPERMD
Chain of UniProt P42229 (P42229 whole entry, looked up): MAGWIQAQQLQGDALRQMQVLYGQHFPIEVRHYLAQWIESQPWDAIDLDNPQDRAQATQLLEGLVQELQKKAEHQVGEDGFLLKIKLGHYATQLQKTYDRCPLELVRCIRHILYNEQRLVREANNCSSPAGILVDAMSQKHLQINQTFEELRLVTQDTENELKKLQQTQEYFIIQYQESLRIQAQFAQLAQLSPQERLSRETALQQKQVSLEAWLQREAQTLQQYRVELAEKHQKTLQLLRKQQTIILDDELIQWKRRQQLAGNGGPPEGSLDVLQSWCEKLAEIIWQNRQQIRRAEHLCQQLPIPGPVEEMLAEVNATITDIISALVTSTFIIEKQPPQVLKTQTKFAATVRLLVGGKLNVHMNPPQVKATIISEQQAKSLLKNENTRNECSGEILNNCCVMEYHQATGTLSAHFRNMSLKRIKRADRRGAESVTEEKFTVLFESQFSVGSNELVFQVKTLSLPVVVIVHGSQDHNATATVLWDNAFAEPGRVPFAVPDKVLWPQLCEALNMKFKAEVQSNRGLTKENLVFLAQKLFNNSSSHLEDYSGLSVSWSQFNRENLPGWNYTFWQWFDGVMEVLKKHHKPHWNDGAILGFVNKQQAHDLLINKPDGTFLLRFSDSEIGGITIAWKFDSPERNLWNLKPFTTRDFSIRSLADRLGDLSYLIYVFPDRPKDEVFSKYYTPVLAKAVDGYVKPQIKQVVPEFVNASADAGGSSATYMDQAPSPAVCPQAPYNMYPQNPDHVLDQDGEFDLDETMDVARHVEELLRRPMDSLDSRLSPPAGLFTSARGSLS
Chain of UniProt Q8WVK2 (Q8WVK2 whole entry, looked up): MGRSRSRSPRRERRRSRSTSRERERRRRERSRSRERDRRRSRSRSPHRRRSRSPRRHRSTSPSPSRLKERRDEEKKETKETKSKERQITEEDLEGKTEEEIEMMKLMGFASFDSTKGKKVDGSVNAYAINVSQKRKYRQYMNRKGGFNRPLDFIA
Chain of UniProt P02786 (P02786 whole entry, looked up): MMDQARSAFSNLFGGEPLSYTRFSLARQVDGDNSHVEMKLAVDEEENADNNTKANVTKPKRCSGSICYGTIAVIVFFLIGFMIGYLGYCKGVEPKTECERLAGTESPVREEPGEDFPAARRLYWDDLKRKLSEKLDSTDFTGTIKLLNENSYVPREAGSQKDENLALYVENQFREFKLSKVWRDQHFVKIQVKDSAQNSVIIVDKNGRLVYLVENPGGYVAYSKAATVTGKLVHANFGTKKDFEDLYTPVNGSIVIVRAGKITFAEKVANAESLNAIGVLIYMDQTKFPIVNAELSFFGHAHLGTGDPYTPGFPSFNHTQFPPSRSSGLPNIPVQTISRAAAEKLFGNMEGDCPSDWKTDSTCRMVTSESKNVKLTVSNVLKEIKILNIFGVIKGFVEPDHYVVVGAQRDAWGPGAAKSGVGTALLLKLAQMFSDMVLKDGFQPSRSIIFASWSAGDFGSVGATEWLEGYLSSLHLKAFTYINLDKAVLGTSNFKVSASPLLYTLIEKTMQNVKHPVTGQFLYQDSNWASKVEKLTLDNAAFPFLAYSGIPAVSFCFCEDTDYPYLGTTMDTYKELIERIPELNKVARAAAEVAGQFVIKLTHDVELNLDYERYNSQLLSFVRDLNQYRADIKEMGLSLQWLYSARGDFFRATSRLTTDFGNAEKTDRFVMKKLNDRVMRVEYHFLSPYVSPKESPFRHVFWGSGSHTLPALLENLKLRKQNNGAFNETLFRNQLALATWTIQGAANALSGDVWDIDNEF
Chain of UniProt Q9BTW9 (Q9BTW9 whole entry, looked up): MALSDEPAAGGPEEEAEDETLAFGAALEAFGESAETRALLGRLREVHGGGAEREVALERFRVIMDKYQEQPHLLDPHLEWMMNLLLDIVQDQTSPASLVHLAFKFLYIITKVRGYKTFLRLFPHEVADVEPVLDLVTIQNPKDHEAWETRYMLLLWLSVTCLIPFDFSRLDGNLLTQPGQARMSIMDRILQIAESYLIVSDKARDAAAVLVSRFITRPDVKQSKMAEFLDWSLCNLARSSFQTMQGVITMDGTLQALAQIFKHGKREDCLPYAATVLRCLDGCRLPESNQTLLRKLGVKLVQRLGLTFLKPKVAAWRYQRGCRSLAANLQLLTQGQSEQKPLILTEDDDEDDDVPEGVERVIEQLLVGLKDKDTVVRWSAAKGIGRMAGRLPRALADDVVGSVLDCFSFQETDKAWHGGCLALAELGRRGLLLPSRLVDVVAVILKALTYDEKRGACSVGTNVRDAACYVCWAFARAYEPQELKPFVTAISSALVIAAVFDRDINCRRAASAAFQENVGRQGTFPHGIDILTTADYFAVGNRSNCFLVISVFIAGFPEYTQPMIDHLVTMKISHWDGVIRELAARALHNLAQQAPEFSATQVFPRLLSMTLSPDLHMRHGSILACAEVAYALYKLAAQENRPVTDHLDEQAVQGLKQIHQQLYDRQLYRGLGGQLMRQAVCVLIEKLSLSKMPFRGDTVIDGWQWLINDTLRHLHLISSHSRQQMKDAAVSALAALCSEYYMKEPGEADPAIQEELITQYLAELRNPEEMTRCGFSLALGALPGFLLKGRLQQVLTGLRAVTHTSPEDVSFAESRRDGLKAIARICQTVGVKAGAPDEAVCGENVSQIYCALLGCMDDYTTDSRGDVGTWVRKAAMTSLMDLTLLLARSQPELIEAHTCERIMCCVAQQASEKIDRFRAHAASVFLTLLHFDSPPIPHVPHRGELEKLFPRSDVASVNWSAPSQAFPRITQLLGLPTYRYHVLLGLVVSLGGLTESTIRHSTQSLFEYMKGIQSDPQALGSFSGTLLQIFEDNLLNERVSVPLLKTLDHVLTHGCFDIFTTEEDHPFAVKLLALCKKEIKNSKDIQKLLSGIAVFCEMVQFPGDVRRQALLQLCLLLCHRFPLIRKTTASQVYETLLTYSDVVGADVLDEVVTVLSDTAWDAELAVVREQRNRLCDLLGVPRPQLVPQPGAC
Chain of UniProt Q8NEW0 (Q8NEW0 whole entry, looked up): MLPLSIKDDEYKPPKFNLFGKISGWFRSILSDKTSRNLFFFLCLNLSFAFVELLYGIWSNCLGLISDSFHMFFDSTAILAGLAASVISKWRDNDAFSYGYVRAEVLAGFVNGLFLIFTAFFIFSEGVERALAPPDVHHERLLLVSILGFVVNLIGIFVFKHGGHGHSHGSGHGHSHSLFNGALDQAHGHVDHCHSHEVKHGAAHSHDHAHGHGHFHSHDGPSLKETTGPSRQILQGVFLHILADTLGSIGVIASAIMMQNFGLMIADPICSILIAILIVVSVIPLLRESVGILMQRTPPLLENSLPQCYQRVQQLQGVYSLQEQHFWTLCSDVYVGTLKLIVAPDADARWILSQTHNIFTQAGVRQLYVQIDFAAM
Chain of UniProt Q15796 (Q15796 whole entry, looked up): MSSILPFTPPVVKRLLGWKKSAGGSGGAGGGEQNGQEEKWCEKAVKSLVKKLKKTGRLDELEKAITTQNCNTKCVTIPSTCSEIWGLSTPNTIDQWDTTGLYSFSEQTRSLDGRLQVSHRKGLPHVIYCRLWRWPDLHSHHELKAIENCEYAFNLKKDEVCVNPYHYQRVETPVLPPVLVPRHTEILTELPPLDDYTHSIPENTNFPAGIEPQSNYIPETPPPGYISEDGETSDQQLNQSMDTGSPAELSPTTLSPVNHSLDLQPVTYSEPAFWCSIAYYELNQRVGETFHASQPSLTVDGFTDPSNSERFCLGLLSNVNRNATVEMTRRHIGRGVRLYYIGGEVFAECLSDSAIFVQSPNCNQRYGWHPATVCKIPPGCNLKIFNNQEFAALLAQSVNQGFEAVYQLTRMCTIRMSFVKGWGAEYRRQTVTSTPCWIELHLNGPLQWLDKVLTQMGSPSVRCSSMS
Chain of UniProt Q9NQZ5 (Q9NQZ5 whole entry, looked up): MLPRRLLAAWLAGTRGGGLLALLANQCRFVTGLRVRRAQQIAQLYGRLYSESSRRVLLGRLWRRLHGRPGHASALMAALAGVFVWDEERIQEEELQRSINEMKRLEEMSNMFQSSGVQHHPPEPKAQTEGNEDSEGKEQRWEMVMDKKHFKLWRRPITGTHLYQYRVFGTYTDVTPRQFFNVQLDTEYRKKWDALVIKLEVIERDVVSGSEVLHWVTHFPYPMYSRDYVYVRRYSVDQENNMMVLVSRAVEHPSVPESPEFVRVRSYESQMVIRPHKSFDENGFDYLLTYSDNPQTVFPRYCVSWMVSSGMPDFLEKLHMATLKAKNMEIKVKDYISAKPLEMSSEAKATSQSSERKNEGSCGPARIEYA
Chain of UniProt P63165 (P63165 whole entry, looked up): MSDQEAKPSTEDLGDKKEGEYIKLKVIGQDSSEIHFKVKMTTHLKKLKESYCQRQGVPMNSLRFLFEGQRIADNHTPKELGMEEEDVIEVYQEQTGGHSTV

Compound in the assay: COc1cc2ncnc(Nc3ccc(F)c(Cl)c3)c2cc1OCCCN1CCOCC1 [gefitinib]
Briefly: log2 fold change, soluble protein after heating vs DMSO (PISA); higher = thermal stabilisation; K562 cells, 10 uM, 30 min; active = over 0.2 and 3.5 SD of the protein, either way, in both replicates (recomputed). A digest of the protocol: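 Thermal stability values are relative to control samples and come from duplicates. They are expressed as log2 fold changes. For measurement, K562 cells (2×10^6 cells/mL) received 10 μM compound for 30 min, and aliquots were heated for 3 min over 48°C-58°C, pooled, and extracted at 4°C in PBS with 0.5% NP-40. Soluble protein, the supernatant after 21,000xg for 90 min, was quantified by TMTpro 16plex LC-MS/MS with equalised channel sums.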
As to SNRNP27 (UniProt Q8WVK2), the log2 fold change was -0.011.

On to SRP68 (UniProt Q9UHB9), for which the log2 fold change is 0.008.

Turning to SP3 (UniProt Q02447), the log2 fold change is -0.038.

Regarding TLK2 isoform 2 (UniProt Q86UE8), the log2 fold change is 0.007.

On to STAT6 (UniProt P42226), for which the log2 fold change is 0.014.

Regarding SLC38A9 (UniProt Q8NBW4), the log2 fold change is -0.012.

Regarding STAM2 (UniProt O75886), the log2 fold change is 0.002.

SLC30A7 (UniProt Q8NEW0): the log2 fold change is 0.017.

With STARD7 (UniProt Q9NQZ5), the log2 fold change is -0.035.

Regarding SUMO1 (UniProt P63165), the log2 fold change was 0.004.

Turning to STAT5A (UniProt P42229), the log2 fold change was 0.047.

As to SRPRA (UniProt P08240), the log2 fold change was -0.032.

Take TBC1D15 isoform 3 (UniProt Q8TC07): the log2 fold change was 0.015.

Take TFRC (UniProt P02786): the log2 fold change is 0.004.

On to SRSF7 (UniProt Q16629), for which the log2 fold change was 0.084.

Consider TAMM41 isoform 3 (UniProt Q96BW9), for which the log2 fold change is -0.025.

Consider STK38 (UniProt Q15208), for which the log2 fold change is -0.038.

With SLC6A6 (UniProt P31641), the log2 fold change is -0.044.

Take TBC1D23 (UniProt Q9NUY8): the log2 fold change is -0.058.

Regarding SMAD9 (UniProt O15198), the log2 fold change was 0.066.

In the case of SRSF3 (UniProt P84103), the log2 fold change was -0.026.

Take TBCD (UniProt Q9BTW9): the log2 fold change was 0.022.

For TECR (UniProt Q9NZ01), the log2 fold change is -0.027.

As to STK39 (UniProt Q9UEW8), the log2 fold change was -0.014.

As for TAF9 (UniProt Q16594), the log2 fold change was 0.01.

On to SUPT16H (UniProt Q9Y5B9), for which the log2 fold change is 0.062.

Take SRFBP1 (UniProt Q8NEF9): the log2 fold change is 0.06.

As to SLC9A6 isoform 2 (UniProt Q92581), the log2 fold change was -0.017.

As for SNX11 (UniProt Q9Y5W9), the log2 fold change is -0.05.

On to SREK1 isoform 2 (UniProt Q8WXA9), for which the log2 fold change is 0.066.

Regarding SMAD2 (UniProt Q15796), the log2 fold change is 0.117.

For TBC1D5 isoform 2 (UniProt Q92609), the log2 fold change was -0.031.

In the case of SLC25A36 (UniProt Q96CQ1), the log2 fold change was -0.014.

As to SLC7A6 (UniProt Q92536), the log2 fold change was 0.073.

As for SUGP1 (UniProt Q8IWZ8), the log2 fold change is 0.055.

Take TAOK1 (UniProt Q7L7X3): the log2 fold change is 0.033.

Regarding STXBP5 (UniProt Q5T5C0), the log2 fold change was -0.006.

Take SURF1 (UniProt Q15526): the log2 fold change was -0.055.
